The source of these data is PubChem BioAssay (EPA / NIEHS).

The structures appear in SMILES notation. Inconclusive results are not listed. The source made the active and inactive calls. How the source made its calls: active means hit-call score of the fitted dose curve at least 0.9, where 1 is the maximum; inconclusive means response in the unintended direction; inactive means score below 0.9.

A short description of this assay: ATG_Hpa5_TRANS: Attagene TRANS-FACTORIAL HepG2 Assay for human GAL4-Hpa5 Hepatocyte Transcription Factor Basal Promoter (AID 2282975).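 Further: hits are increases in reporter mRNA over DMSO baseline.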 The conditions noted are these: HepG2 Attagene GAL4-Hpa5 transcription reporter. The procedure: ATG_TRANS is a cell-based, multiplexed-readout assay that uses HepG2, a human liver cell line, with measurements taken at 24 hours after chemical dosing in a 24-well plate.ATG_Hpa5_TRANS is one of 30 assay component(s) measured or calculated from the ATG_TRANS assay. It is designed to make measurements of mRNA induction, a form of inducible reporter, as detected with fluorescence intensity signals by Reverse transcription polymerase chain reaction (RT-PCR) and Capillary electrophoresis technology.Data from the assay component ATG_Hpa5_TRANS was analyzed into 1 assay endpoint. This assay endpoint, ATG_Hpa5_TRANS, was analyzed in the positive analysis fitting direction relative to DMSO as the negative control and baseline of activity. Using a type of inducible reporter, measures of mRNA for gain-of-signal activity can be used to understand the background control at the transcription factor-level as they relate to the gene . Furthermore, this assay endpoint can be referred to as a secondary readout, because this assay has produced multiple assay endpoints where this one serves a background control function. To generalize the intended target to other relatable targets, this assay endpoint is annotated to the background measurement intended target family, where the subfamily is internal marker.
Human liver HepG2 cells are transiently transfected with multiple reporter transcription units (MRTUs) in 6-well plates using FuGene 6 reagent (Roche; 3 ml FuGene/1 mg DNA). The MRTU constructs are regulated by a cis-regulating element (promoter). […] A major difference between the CIS and TRANS system is that in CIS activities of endogenous TFs are measured, whereas the TRANS assay evaluates changes in activities of exogenous, chimeric NR-Gal4 proteins. […] At the end of 24 hour incubation, total RNA was isolated using TriZol reagent (Invitrogen). The isolated RNA is then reverse-transcribed using oligo(dT) primer and Mo-MLV reverse transcriptase (Invitrogen) with DNAse I (Ambion) treatment for 30 min. The one-tenth of the produced cDNA was amplified by PCR using Taq DNA polymerase (Invitrogen) and two reporter sequence-specific primers. The PCR products were fluorescently labeled by primer extension with 6-arboxyfluorescein (6-FAM) 5'-labeled reporter sequence-specific primer (2 min at 95 C, 20 s at 68 C and 10 min at 72 C) and these products were digested with 5U of HpaI (New England Biolabs) for 2h at 37 C. The fragments were purified using Qiaquick PCR columns (Qiagen), analyzed on an ABI 3130xL genetic analyzer (Applied Biosystems) with peak positions identified by using a set of X-rhodamine (ROX)-labeled MapMarker1000 molecular weight standards (BioVentures). The raw capillary electrophoresis data was processed using Attagraph software (Attagene).
With `O=C1C2CC=CCC2C(=O)N1SC(Cl)(Cl)Cl` (stereo not given), the compound was called inactive.

On to `CCOP(=S)(OCC)Oc1nc(Cl)n(C(C)C)n1`, for which the result was inactive.

As for `CC(C)C1(C)N=C(c2ncccc2C(=O)O)NC1=O` (stereo not given), the call was inactive.

Turning to `CCOC(=O)C(C)OC(=O)c1cc(Oc2ccc(C(F)(F)F)cc2Cl)ccc1[N+](=O)[O-]` (stereo not given), the result was inactive.

In the case of `CS(=O)(=O)c1cc(C(F)(F)F)ccc1C(=O)c1cnoc1C1CC1`, the call was inactive.

Take `N#Cc1c[nH]cc1-c1cccc2c1OC(F)(F)O2`: the call was inactive.

Regarding `CC(C)=CC1C(C(=O)OCc2coc(Cc3ccccc3)c2)C1(C)C` (stereo not given), the compound was classed as inactive.

For the compound `CCCC(=NOCC)C1=C(O)CC(CC(C)SCC)CC1=O` (stereo not given), the result was inactive.

As for `CC(C)N1C(=O)c2ccccc2NS1(=O)=O`, the call was inactive.

For the compound `COCc1cnc(C2=NC(C)(C(C)C)C(=O)N2)c(C(=O)O)c1` (stereo not given), the compound was classed as inactive.

With `CC1(C)C(C=C(Cl)Cl)C1C(=O)OC(C#N)c1cccc(Oc2ccccc2)c1` (stereo not given), the compound was classed as inactive.

For `COCC(=O)N(c1c(C)cccc1C)C(C)C(=O)OC` (stereo not given), the compound was called inactive.

With `CCOc1nc(F)cc2nc(S(=O)(=O)Nc3c(Cl)cccc3Cl)nn12`, the compound was called inactive.

`Clc1cccc(C(Cl)(Cl)Cl)n1`: the call was inactive.

On to `CNC(=O)N(C)c1nnc(C(C)(C)C)s1`, for which the result was inactive.

Take `CCOP(=O)(OCC)Oc1nc(Cl)c(Cl)cc1Cl`: the result was inactive.

For the compound `CCCCC(C#N)(Cn1cncn1)c1ccc(Cl)cc1` (stereo not given), the compound was called inactive.

As for `Cc1nc(N(C)C)nc(OC(=O)N(C)C)c1C`, the compound was called inactive.

For `CSC(=O)c1c(C(F)F)nc(C(F)(F)F)c(C(=O)SC)c1CC(C)C`, the compound was classed as inactive.

For `O=c1n(Cl)c(=O)n(Cl)c(=O)n1Cl`, the call was inactive.

Consider `COP(=O)(OC)O/C(C)=C/C(=O)N(C)C`, for which the call was inactive.

As to `CC(C)Oc1cccc(NC(=O)c2ccccc2C(F)(F)F)c1`, the result was inactive.

In the case of `CS(=O)(=O)c1ccc(C(=O)C2C(=O)CCCC2=O)c([N+](=O)[O-])c1`, the call was inactive.

For `N#Cc1c(Cl)cccc1Cl`, the outcome was inactive.

For `CCN(CC)C(=O)C(C)Oc1cccc2ccccc12` (stereo not given), the compound was classed as inactive.

Turning to `CN=C=S`, the compound was called inactive.

Consider `CC1(C)C(C(=O)OC(C#N)c2cccc(Oc3ccccc3)c2)C1(C)C` (stereo not given), for which the call was inactive.

For `N#CN=C1SCCN1Cc1ccc(Cl)nc1`, the outcome was inactive.

Take `CCN(CC)c1nc(C)cc(OP(=S)(OC)OC)n1`: the call was inactive.

`COC(=O)c1c(C(F)F)nc(C(F)(F)F)c(C2=NCCS2)c1CC(C)C`: the compound was called inactive.

For the compound `Nc1cnn(-c2ccccc2)c(=O)c1Cl`, the outcome was inactive.

With `Cc1cc(C)nc(Nc2ccccc2)n1`, the compound was called inactive.

For `CCSC(=O)N1CCCCCC1`, the compound was called inactive.

Turning to `C=C(C)CN(CC)c1c([N+](=O)[O-])cc(C(F)(F)F)cc1[N+](=O)[O-]`, the call was inactive.

Regarding `CC(C)(C)C(=O)C(Oc1ccc(Cl)cc1)n1cncn1` (stereo not given), the call was inactive.

Regarding `CC(C)N1C(=O)N(c2ccccc2)CSC1=NC(C)(C)C`, the call was inactive.

On to `Nc1c(Cl)c(Cl)nc(C(=O)O)c1Cl`, for which the result was inactive.

Take `COc1cc(OC)nc(NC(=O)NS(=O)(=O)c2ncccc2OCC(F)(F)F)n1`: the call was inactive.

Turning to `COc1cc(Cl)c(OC)cc1Cl`, the call was inactive.

For the compound `CC1(C)CON(Cc2ccccc2Cl)C1=O`, the call was inactive.
